Measurements taken from PubChem BioAssay (NCI).
This is part of a sample that, as a whole, favours compounds with a hit. Of some 79,000 tested, about 15% had one in any assay. Rule as the data show it: active = growth inhibition above about 70%; inactive = the rest.

Key:
[1] = NCI Yeast Anticancer Drug Screen. Data for the rad50 strain (AID 155);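 also: 0% = growth of vehicle-only cultures of the same strain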; conditions: S. cerevisiae rad50 strain growth inhibition; at 50.0 µM; hits give high values
How it was run: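 Inhibition values express reduced yeast growth in compound-treated cultures relative to vehicle-treated controls.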

[2] = NCI Yeast Anticancer Drug Screen. Data for the mec2-1 strain (AID 157); conditions: S. cerevisiae mec2-1 strain, at 50.0 µM, hits give high values
How it was run: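 Using mec2-1 yeast: add compound, measure growth, express inhibition versus vehicle-treated cultures.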

[3] = NCI Yeast Anticancer Drug Screen. Data for the sgs1 mgt1 strain (AID 161);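 also: 0% = growth of cultures given vehicle only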; conditions: S. cerevisiae sgs1 mgt1 strain, at 50.0 µM, hits give high values
How it was run: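 This yeast growth screen uses a strain with defined DNA-repair lesions; compound-treated growth is compared with vehicle-treated growth.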

[4] = NCI Yeast Anticancer Drug Screen. Data for the cln2 rad14 strain (AID 165);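 also: 0% = growth equal to vehicle treated cultures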; conditions: S. cerevisiae cln2 rad14 strain, at 50.0 µM, hits give high values
How it was run: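 Yeast strain cln2 rad14, bearing defects in cell cycle control and DNA repair, serves as the test system; values reflect growth inhibition compared with vehicle.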

[5] = NCI Yeast Anticancer Drug Screen. Data for the bub3 strain (AID 167); conditions: S. cerevisiae bub3 mutant strain, at 50.0 µM, hits give high values
How it was run: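 Steps: expose the mutant yeast strain to compound; grow alongside vehicle-treated cultures; measure growth; express inhibition against the vehicle cultures.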

[6] = NCI Yeast Anticancer Drug Screen. Data for the mlh1 rad18 strain (AID 175); conditions: S. cerevisiae mlh1 rad18 strain growth inhibition; at 50.0 µM; hits give high values
How it was run: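 Steps: expose repair-defective yeast to compound; measure growth; express inhibition against vehicle-treated controls.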

Measured: growth inhibition

Cc1cccc(CNc2ccc(S(=O)(=O)c3ccc(NCc4cccc(C)n4)cc3)cc2)n1
inactive: [1] 4.7% | [2] 4.35% | [3] 9.75% | [4] -8.95% | [5] -5.95% | [6] 15.4%

CCOC(=O)C1=C(C(C)=O)C(c2cccc([N+](=O)[O-])c2)C(C(C)=O)=C(C(=O)OCC)N1
inactive: [1] -1.8% | [2] 4.05% | [3] -8.8% | [4] -2.8% | [5] -13.6% | [6] 7.25%

COC(=O)C1=CCOc2c1c(C(=O)OC)nn2C
inactive: [1] -4.8% | [2] -8.15% | [3] -2.4% | [4] 6.1% | [5] -11.2% | [6] 24.9%

CC(/C=C/c1ccccc1)=N\N=C(C)\C=C\c1ccccc1
inactive: [1] 0.45% | [2] -20.2% | [3] -31.4% | [4] 20.9% | [5] -37.8% | [6] -23.4%

O=C(NC(Cc1c[nH]c2ccccc12)(C(=O)O)C(=O)O)OCc1ccccc1
inactive: [1] 23.1% | [2] 15.1% | [3] 18.7% | [4] 29.1% | [5] 2.1% | [6] 17.8%

Cc1cc(Sc2ccc(Cl)cc2)nc(Sc2ccc(Cl)cc2)c1C#N
inactive: [1] 7.6% | [2] -30.5% | [3] -27.9% | [4] -20.6% | [5] -10.7% | [6] -26.9%

COC(=O)N1CCc2c(nc(N(C)CCO)[nH]c2=O)C1
inactive: [1] -0.55% | [2] -20.5% | [3] -47.2% | [4] -3.8% | [5] -30.1% | [6] -30.6%

COC(=O)CCCCCCCCC(=O)OC
inactive: [1] 8.9% | [2] 33.8% | [3] 8.8% | [4] 8.95% | [5] 25.8% | [6] 7.15%

O=c1cc(C=Nc2cccc(Br)c2)[nH]c(=S)[nH]1
inactive: [1] -4.4% | [2] -17.4% | [3] -15.4% | [4] -24.8% | [5] -10.1% | [6] -10%

CCN(CC)[Si](C)(C)N(CC)CC
inactive: [1] -20.2% | [2] -24.4% | [3] -1.2% | [4] -41% | [5] -4.5% | [6] 8.1%

CN(Cc1ccccc1)c1ccccn1
inactive: [1] -12.9% | [2] -21.8% | [3] -18.9% | [4] -2.05% | [5] -12.7% | [6] 8.85%

CC(C)(C)OC(=O)N1CCCC1C(=O)NCCNc1ccc(NCCNC(=O)C2CCCN2C(=O)OC(C)(C)C)c2c1C(=O)c1ccccc1C2=O (stereo not given)
inactive: [1] 13.8% | [2] 13.4% | [3] 21.4% | [4] 52.4% | [5] 2.35% | [6] -25%

O=C1C2C3C=CC(C3)C2C(=O)N1c1ncc([N+](=O)[O-])s1 (stereo not given)
inactive: [1] 17.8% | [2] -6.85% | [3] 26.9% | [4] -57.9% | [5] -14.2% | [6] 12.3%

Cc1cc(S(=O)(=O)Nc2nc(N)nc(N3CCCCC3)n2)c(S)cc1Cl
inactive: [1] -0.3% | [2] -11.7% | [3] -13% | [4] -7.15% | [5] -5.2% | [6] 5.35%

O=[N+]([O-])c1ccc(N/N=C/c2ccccc2Cl)c([N+](=O)[O-])c1
inactive: [1] 15.3% | [2] -9.55% | [3] -1.15% | [4] -22.4% | [5] 9.75% | [6] 27.3%

CCc1ccc([OH2+])c(C(=O)[O-])c1.CCc1ccc([OH2+])c(C(=O)[O-])c1.CCc1ccc([OH2+])c(C(=O)[O-])c1.CCc1ccc([OH2+])c(C(=O)[O-])c1.[Cu+2].[Cu+2]
inactive: [1] 18.9% | [2] 2.5% | [3] 21.6% | [4] 29.3% | [5] 8.75% | [6] 20.9%

C[OH2+].[Cl][Cu+].[Cl][Cu+].[NH-]CCC([OH2+])CC[NH-]
inactive: [1] -9.1% | [2] -12.2% | [3] -14.4% | [4] -57.5% | [5] -2.8% | [6] 8.2%

CC1(C(N)=O)CCC1
inactive: [1] 1.8% | [2] -15.4% | [3] -18.4% | [4] -24.1% | [5] 10.2% | [6] -20.9%

CCC(C(=O)O)=C1CCCCC1
inactive: [1] 11.1% | [2] -8.15% | [3] -0.35% | [4] 9.15% | [5] 5.85% | [6] -3.9%

c1ccc(C2(c3ccccc3)Oc3ccccc3O2)cc1
inactive: [1] -10.1% | [2] 3.65% | [3] -6.45% | [4] -37.5% | [5] -6.4% | [6] 7.3%

CCCOC(=O)COc1ccccc1
inactive: [1] 10.1% | [2] 5.7% | [3] -4.3% | [4] -45% | [5] -11.4% | [6] 2.4%

COc1ccc(C2=NN(C(C)=O)c3nc4ccccc4nc3O2)cc1
inactive: [1] -25.2% | [2] -28.8% | [3] -20% | [4] -5.9% | [5] -24.6% | [6] -12.6%

CN(C)Cc1cccc(-c2ccccc2)c1O
inactive: [1] 21.8% | [2] -4.9% | [3] 12% | [4] -15.8% | [5] 5.3% | [6] 17.2%

OCc1ccccc1
inactive: [1] 37% | [2] 19.2% | [3] 0.1% | [4] -14.7% | [5] 29.4% | [6] 26.1%

c1ccc(C2OCC(OC3CCCCO3)CO2)cc1 (stereo not given)
inactive: [1] -0.1% | [2] -26.5% | [3] -24.6% | [4] -5.1% | [5] -9.45% | [6] -2.15%

O=S1c2ccccc2N=C(c2cccc3ccccc23)CC1c1cccc2ccccc12 (stereo not given)
inactive: [1] 56.4% | [2] 38.8% | [3] 52.5% | [4] 23.8% | [5] 58.1% | [6] 41%

C/C(=N\N=C(N)N)c1ccc(NC(=S)Nc2ccccc2)cc1
inactive: [1] 5.4% | [2] 3.85% | [3] 26.2% | [4] -19.9% | [5] 3.5% | [6] 9.5%

NS(=O)(=O)c1cccc([N+](=O)[O-])c1
inactive: [1] 21.1% | [2] 5% | [3] 6.7% | [4] 5.95% | [5] -2.5% | [6] -13.1%

CC1(C)CC(=O)C(C(c2ccc3c(c2)CCC3)C2C(=O)CC(C)(C)CC2=O)C(=O)C1
inactive: [1] -18.1% | [2] -27.9% | [3] -31.1% | [4] 23.9% | [5] -26.3% | [6] -21.4%

O=[N+]([O-])c1cc(C2ON=C(c3ccccc3)N2C23CC4CC(CC(C4)C2)C3)ccc1Cl (stereo not given)
inactive: [1] -9.1% | [2] 10.2% | [3] 2.7% | [4] 16% | [5] -0.85% | [6] -8.2%

COC(=O)c1c2c(cc3c1CCC3)CCC2
inactive: [1] -21.1% | [2] -3.15% | [3] -31.8% | [4] 14.8% | [5] 32.9% | [6] -20.2%

CC1=Nc2nc(=N)nc3cccc(n23)N1
inactive: [1] -3.55% | [2] -6.55% | [3] -7% | [4] -6% | [5] -7.7% | [6] 5.95%

CC(=O)N1C(=O)C2(Nc3cccnc3N2)c2ccccc21 (stereo not given)
inactive: [1] -4.85% | [2] 16.4% | [3] -1.8% | [4] -1.35% | [5] -0.95% | [6] -16.1%

Cc1csc2c1-n1cccc1C2=O
inactive: [1] 5.5% | [2] 1% | [3] -17.8% | [4] 12.2% | [5] -19.4% | [6] 24.3%

Cc1cc(CN(C)C)cc(C(C)C)c1O
inactive: [1] 1.85% | [2] -0.9% | [3] -12% | [4] 34.1% | [5] 12.8% | [6] -3.95%

O=c1c(C(c2ccc(Cl)cc2)c2c(O)c3ccccc3n(-c3ccccc3)c2=O)c(O)c2ccccc2n1-c1ccccc1
inactive: [1] -12.9% | [2] -0.65% | [3] -9.95% | [4] -12.4% | [5] -0.8% | [6] -3.4%

CCCCCC(N)=O
inactive: [1] 16.6% | [2] -7.05% | [3] 4.25% | [4] 15.2% | [5] 14.8% | [6] 31.8%

COc1ccc(C(=N)c2ccccc2C)cc1
inactive: [1] 8% | [2] -8.65% | [3] 6.05% | [4] 1.65% | [5] 8.5% | [6] -8.4%

CC1(C)C=C(C(=O)ON2C(=O)CCC2=O)C(C)(C)N1O
inactive: [1] -4.85% | [2] -25.9% | [3] -14.5% | [4] 12.7% | [5] -19.1% | [6] -16.1%

CC(C)CC(NC(=O)C(COC(C)(C)C)NC(=O)C(CSC(c1ccccc1)(c1ccccc1)c1ccccc1)NC(=O)OC(C)(C)C)C(=O)OC(C)(C)C (stereo not given)
inactive: [1] -16.1% | [2] 11.9% | [3] -1.75% | [4] -16.6% | [5] -13.9% | [6] 8.05%
